These compounds were tested on Vero E6 infected with SARS-CoV-2 (assay: morphology score (similarity to uninfected cells); higher = more like uninfected cells). Settings: 24 h.

**Q.** With CC(COc1ccccc1)NC(C)C(O)c1ccc(O)cc1 (stereo not given) [isoxsuprine] (10 µM) as the compound, how does the morphology score read?
**A.** 0.0115

**Q.** How did the morphology score turn out when CC(=O)N(CC(C)C(=O)O)c1c(I)cc(I)c(N)c1I (stereo not given) [iocetamic-acid] (10 µM) was run?
**A.** 0.0591

**Q.** Which morphology score does the source give for CCC(=O)O[C@]1(C(=O)COC(C)=O)CC[C@H]2[C@@H]3C[C@H](C)C4=CC(=O)C=C[C@]4(C)[C@H]3[C@@H](O)C[C@@]21C [methylprednisolone-aceponate] (10 µM) here?
**A.** 0.0786

**Q.** With O=C(c1ccc(F)cc1)C1CCN(CCn2c(=S)[nH]c3ccccc3c2=O)CC1 [altanserin] (10 µM) as the compound, how does the morphology score read?
**A.** -0.0789

**Q.** For CCNCCCNCCCCNCCCNCC (0.833333 µM), which morphology score is on record?
**A.** 0.312

**Q.** O=C(O)Cc1ccc(OCCNC[C@H](O)c2ccccc2)cc1 (10 µM) was tested. Which morphology score did it give?
**A.** -0.102

**Q.** For Cc1nc(Nc2cnn(C3CCNCC3)c2)nc2c1N(C)C(=O)c1cc3ccccc3cc1N2C (0.833333 µM), which morphology score is on record?
**A.** 0.143

**Q.** How did the morphology score turn out when C/C=C(/C)C(=O)O[C@H]1C(C)=C[C@]23C(=O)[C@@H](C=C(CO)[C@@H](O)[C@]12O)[C@H]1[C@@H](C[C@H]3C)C1(C)C [ingenol-mebutate] (0.833333 µM) was run?
**A.** -0.298

**Q.** Which morphology score does the source give for CCCCN(CCCC)CCCOC(=O)c1ccc(N)cc1 [butacaine] (10 µM) here?
**A.** 0.206

**Q.** C=CCN1CC[C@]23c4c5ccc(O)c4O[C@H]2[C@@H](OCCOCCOCCOCCOCCOCCOCCOC)CC[C@@]3(O)[C@H]1C5 [naloxegol] (10 µM) was tested. Which morphology score did it give?
**A.** 0.25

**Q.** COc1ccc2[nH]c(SCc3ncc(C)c(OC)c3C)nc2c1 [omeprazole-sulfide] (10 µM) was tested. Which morphology score did it give?
**A.** 0.191

**Q.** With CNC[C@@H]1CC[C@@H](N)[C@@H](O[C@H]2[C@H](O)[C@@H](O[C@H]3OC[C@](C)(O)[C@H](NC)[C@H]3O)[C@H](N)C[C@@H]2N)O1 [micronomicin] (10 µM) as the compound, how does the morphology score read?
**A.** 0.0697

**Q.** Which morphology score does the source give for COc1ccc(CNC(=O)/C=C/c2ccc3[nH]cc(CCN(C)C)c3c2)cc1 (10 µM) here?
**A.** 0.155

**Q.** How did the morphology score turn out when CC[N+](CC)(CC)CCC(O)(c1ccccc1)C1CCCCC1 (stereo not given) [tridihexethyl] (10 µM) was run?
**A.** -0.09

**Q.** O=C(CCBr)N1CC[N+]2(CC1)CC[N+]1(CCN(C(=O)CCBr)CC1)CC2 [spirobromin] (10 µM) was tested. Which morphology score did it give?
**A.** -0.0585

**Q.** Which morphology score does the source give for CCCCc1ccc2[nH]c(NC(=O)OC)nc2c1 [parbendazole] (10 µM) here?
**A.** -0.112

**Q.** CCCCCCCCCCCCCCCCO [1-hexadecanol] (10 µM) was tested. Which morphology score did it give?
**A.** -0.278

**Q.** For CCN(CC)CCOC(=O)C1(c2ccc([N+](=O)[O-])cc2)CCCC1 [nitrocaramiphen] (10 µM), which morphology score is on record?
**A.** 0.137

**Q.** How did the morphology score turn out when CC(=O)c1ccc2c(c1)[C@H](NC(=O)c1ccc(F)c(Cl)c1)[C@H](O)C(C)(C)O2 [tonabersat] (10 µM) was run?
**A.** 0.372

**Q.** How did the morphology score turn out when CCc1nc(C)ccc1O [emoxipin] (10 µM) was run?
**A.** 0.143

**Q.** CC[C@H](/C=C/[C@@H](C)[C@H]1CC[C@H]2[C@@H]3CC=C4C[C@@H](O)CC[C@]4(C)[C@H]3CC[C@]12C)C(C)C [Stigmasterol (Stigmasterin)] (10 µM) was tested. Which morphology score did it give?
**A.** 0.0238

**Q.** O=C(Nc1cccc2cccnc12)c1ccc(N2C(=O)[C@@H]3[C@H](C2=O)[C@@H]2C=C[C@H]3C2)cc1 [endo-IWR-1] (10 µM) was tested. Which morphology score did it give?
**A.** -0.0752

**Q.** With C=C[C@]1(C)CC[C@@H](C(=C)C)C[C@H]1C(=C)C [beta-elemene] (10 µM) as the compound, how does the morphology score read?
**A.** -0.205

**Q.** Which morphology score does the source give for O=C(O)c1cc(O)c2c(c1)[C@H]([C@H]1c3cc(C(=O)O)cc(O)c3C(=O)c3c(O[C@@H]4O[C@H](CO)[C@@H](O)[C@H](O)[C@H]4O)cccc31)c1cccc(O[C@@H]3O[C@H](CO)[C@@H](O)[C@H](O)[C@H]3O)c1C2=O [sennoside-A] (10 µM) here?
**A.** -0.287

**Q.** With COc1ccccc1S(=O)(=O)Nc1ccc2c(c1)CN(C)C(=O)N2 (0.833333 µM) as the compound, how does the morphology score read?
**A.** -0.0409

**Q.** For CC(CN(C)C)CN1c2ccccc2CCc2ccccc21 (stereo not given) [trimipramine] (10 µM), which morphology score is on record?
**A.** 0.451

**Q.** How did the morphology score turn out when COC(=O)C1=C(C)NC(C)=C(C(=O)OCCSc2ccccc2)[C@@H]1C (10 µM) was run?
**A.** 0.0793

**Q.** Which morphology score does the source give for CCOc1ccc2nc(S(N)(=O)=O)sc2c1 [ethoxzolamide] (10 µM) here?
**A.** 0.205

**Q.** With CN(C)C1CCN(C(=O)c2ccc(NC(=O)Nc3ccc(-c4nc(N5CCOCC5)nc(N5CCOCC5)n4)cc3)cc2)CC1 (10 µM) as the compound, how does the morphology score read?
**A.** -0.0113

**Q.** With Cc1nc2c(-c3cnc(N)nc3)nc(N3CCOCC3)nc2n1C(C)C (10 µM) as the compound, how does the morphology score read?
**A.** -0.0616

**Q.** How did the morphology score turn out when Cc1cc(C)cc(C(=O)O[C@H]2C[C@H]3CC[C@@H](C2)N3C)c1 [tropanyl-3,5-dimethylbenzoate] (10 µM) was run?
**A.** 0.23

**Q.** Which morphology score does the source give for C[C@@H](NC(=O)CCc1nc2ccccc2c(=O)[nH]1)c1ccccc1 (10 µM) here?
**A.** 0.239

**Q.** With O=C1NC(=O)c2c1c(-c1ccccc1)cc1[nH]c3ccc(O)cc3c21 (0.833333 µM) as the compound, how does the morphology score read?
**A.** 0.685

**Q.** With Cc1nc(Nc2n[nH]c3c2CN(C(=O)N[C@H](CN(C)C)c2ccccc2)C3(C)C)c2sccc2n1 (10 µM) as the compound, how does the morphology score read?
**A.** -0.232

**Q.** With CC(C)N[C@H]1CCn2c(=O)[nH]c3cccc(c32)[C@@H]1O [zilpaterol] (10 µM) as the compound, how does the morphology score read?
**A.** 0.19

**Q.** Which morphology score does the source give for CCOC(=O)COc1ccc2c(=O)cc(-c3ccccc3)oc2c1 [efloxate] (10 µM) here?
**A.** 0.19

**Q.** Nc1nc(=O)c2c([nH]1)NCC(CNc1ccc(C(=O)N[C@@H](CCC(=O)O)C(=O)O)cc1)N2C=O (stereo not given in full) [leucovorin] (10 µM) was tested. Which morphology score did it give?
**A.** -0.0198

**Q.** How did the morphology score turn out when O=C(Nc1nc(-c2cc(Cl)cs2)c(N2CCN(C3CCCCC3)CC2)s1)c1cnc(N2CCC(C(=O)O)CC2)c(Cl)c1 [avatrombopag] (10 µM) was run?
**A.** 0.0997

**Q.** How did the morphology score turn out when Cc1cc(C)c(N)c(C#Cc2cccc(F)c2)n1 (10 µM) was run?
**A.** 0.221

**Q.** How did the morphology score turn out when NCC[C@H](O)C(=O)N[C@@H]1C[C@H](N)[C@@H](O[C@H]2O[C@H](CN)[C@@H](O)[C@H](O)[C@H]2O)[C@H](O)[C@H]1O[C@H]1O[C@H](CO)[C@@H](O)[C@H](N)[C@H]1O [amikacin] (10 µM) was run?
**A.** -0.122

Reference: the supplement of paper PMC13380429
